Compound activity (PubChem BioAssay)
Shiga toxin inh – A qHTS for Small Molecule Inhibitors of Shiga Toxin; Vero cells, Shiga toxin protein synthesis inhibition reporter; inhibition, % at 38.7 µM; 290,000 tested, 9.2% active; AID 2315, 2010; in the data active means inhibition mostly above about 28%, no sharp cut-off; inactive means mostly below about 43%; further: 0% is about no effect
NS1 inh – qHTS Assay for Inhibitors of Influenza NS1 Protein Function; Potency, µM (series often up to 46.1 µM), inactives show at the top dose activity, positive = more growth; 270,000 tested, 0.4% active; AID 2326, 2010; further: potency means the concentration at half of the fitted maximal effect; actives are rising curves; nearly all actives have a fitted effect of over 50% in size
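In this qHTS, NS1 from influenza A is expressed in budding yeast, where it slows growth. Cells are switched from glucose to 2% galactose medium (pH 6.0, -URA), treated with compound, and growth recovery is read at OD600.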
Cycloheximide cs – Cycloheximide Counterscreen for Small Molecule Inhibitors of Shiga Toxin. cell reporter, cycloheximide protein synthesis inhibition counterscreen. max response, %. 300,000 tested, 12% active. AID 2314, 2010; in the data active means max response mostly above about 13%, no sharp cut-off; inactive means mostly below about 14%; further: read at 38.3 µM for the half of the compounds with a filed dose; 0% is about no effect
SARS PLP yeast – qHTS of Yeast-based Assay for SARS-CoV PLP | S. cerevisiae expressing SARS-CoV PLpro, growth rescue | Potency, µM (series often up to 32.9 µM), for the others: top-dose activity, positive = growth rescue, most hits filed as activators | 330,000 tested, 0.19% active; further: potency means the concentration at half of the fitted maximal effect; 0% is about no effect; nearly all actives have a fitted effect of over 55% in size
LmPK inhibitor – qHTS Assay for Inhibitors of Leishmania Mexicana Pyruvate Kinase (LmPK); Q27686; AID 1721, 2009; purified LmPK, Kinase-Glo ATP luminescence, 1 h; Potency, µM (highest dose often 57.5 µM), for the others: at the top dose activity change, negative = inhibition, hits mostly inhibitors; 290,000 tested, 0.37% active; active means well fitted curve in the direction sought with a large enough effect; inconclusive means small, poorly fitted or top-dose-only effect, or another doubt; inactive means no such curve, though single readings can be large; an effect the other way counts as inactive or inconclusive; further: potency means the concentration at half of the fitted maximal effect; on the % scale 0 is the no-effect control and ±100 the full control effect
Target sequence (Q27686 whole entry, looked up): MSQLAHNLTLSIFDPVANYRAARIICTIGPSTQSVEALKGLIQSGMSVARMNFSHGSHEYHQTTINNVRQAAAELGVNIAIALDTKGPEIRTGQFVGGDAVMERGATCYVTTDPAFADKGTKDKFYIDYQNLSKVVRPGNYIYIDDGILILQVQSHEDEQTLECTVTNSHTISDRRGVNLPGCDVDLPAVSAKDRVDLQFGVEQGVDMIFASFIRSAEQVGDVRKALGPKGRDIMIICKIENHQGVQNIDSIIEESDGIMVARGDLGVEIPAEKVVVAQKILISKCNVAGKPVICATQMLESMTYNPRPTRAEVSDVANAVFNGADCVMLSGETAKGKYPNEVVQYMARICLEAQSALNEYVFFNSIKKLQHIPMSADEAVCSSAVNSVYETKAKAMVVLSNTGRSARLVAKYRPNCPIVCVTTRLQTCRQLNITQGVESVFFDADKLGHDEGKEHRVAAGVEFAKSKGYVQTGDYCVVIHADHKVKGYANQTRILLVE
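In 50 mM imidazole pH 7.2 with 7 mM MgCl2, LmPK (0.1 nM) turned over PEP (0.5 mM) and ADP (0.1 mM) for 1 h at room temperature. Luciferase read-out of ATP.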
TbPYK inhibitor – qHTS of Trypanosoma Brucei Inhibitors; pyruvate kinase (Trypanosoma brucei), Q57TT1; TbPYK enzyme, Kinase-Glo Plus ATP luminescence, 45 min; Potency, µM (series often up to 76.8 µM), without a hit: at the highest dose activity, negative = inhibition, most hits filed as inhibitors; 410,000 tested, 0.12% active; active means well fitted curve in the direction sought with a large enough effect; inconclusive means small, poorly fitted or top-dose-only effect, or another doubt; inactive means no such curve, though single readings can be large; an effect the other way counts as inactive or inconclusive; further: potency means the concentration at half of the fitted maximal effect; on the % scale 0 is the no-effect control and ±100 the full control effect; nearly all actives have a fitted effect of over 50% in size
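Glycolytic pyruvate kinase of T. brucei was incubated with substrate, test compound and 130 uM ADP for 45 minutes at room temperature. Luminescent Kinase-Glo Plus signal was measured after 10 minutes.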
Starred values were filed as active, the others as inactive; ? = inconclusive; · = not tested or not shown. The full list was thinned out, with hits kept by preference. Unless noted, the call rests on the fitted dose curve.

SMILES	Shiga toxin inh	NS1 inh	Cycloheximide cs	SARS PLP yeast	LmPK inhibitor	TbPYK inhibitor
c1ccc2oc(SCc3cn4ccccc4n3)nc2c1	65*	-45%	52*	-12%	-5%	-9%
Cc1cc(C)nc(SCc2ccc(C(=O)N/N=C3\CC(C)CC(C)(C)C3)cc2)n1 (configuration not stated)	-4	24%	-1	-17%	3%	1%
COc1ccccc1-c1ccc(Nc2cccc(C(F)(F)F)c2)nn1	14	24%	15*	?	5%	6%
COc1cccc(-c2csc(N3CCN(C(=S)Nc4ccccc4C)CC3)n2)c1	49*	22%	18*	-1%	3%	-3%
COc1ccc(-n2nc(C(=O)N3CCN(c4ccccc4OC)CC3)c3c4ccccc4n(C)c3c2=O)cc1	·	·	·	·	·	6%
O=C(CN1C(=O)c2ccccc2S1(=O)=O)Nc1ccc([N+](=O)[O-])cc1	·	·	·	0%	·	-2%
Cc1nn(-c2ccccc2)c(N)c1N=Nc1ccc2ccccc2c1	56*	-12%	39*	-77%	0%	-1%
C=CCNc1nc(Nc2ccc([N+](=O)[O-])cc2)nc(OCC)n1	-1	-10%	0	-8%	-3%	7%
Cc1ccc(-c2cc(-c3ccccc3[N+](=O)[O-])[nH]n2)c(O)c1	75*	-135%	31*	-16%	2%	1%
N=c1oc2ccccc2cc1C(=O)Nc1ccc(F)cc1	92*	0%	29*	2%	-22%	-6%
O=C(Nc1nc2ccc([N+](=O)[O-])cc2s1)c1ccco1	44	·	27*	2%	-16%	·
Cc1[nH]c2ccccc2c1/C=C/C(=O)c1ccccc1	86*	-21%	25*	-20%	4%	2%
COc1ccc(-c2nnc(-c3cc4ccccc4oc3=O)o2)cc1	15	22%	10	20%	2%	4%
Cc1ccc2nc(-c3ccc(NC(=O)CN4CCN(C(=O)c5ccco5)CC4)cc3)sc2c1	136*	-2%	43*	5%	2%	-6%
O=C(CSc1nnc(-c2ccccc2O)o1)Oc1ccc(OCc2ccccc2)cc1	101*	4%	31*	1%	-2%	-1%
CCCN(S(=O)(=O)c1ccc(OCC)cc1)S(=O)(=O)c1cccs1	37*	-8%	28*	4%	4%	0%
Cc1ccc(-n2c(/C=C/c3c(C)n(C)c4ccccc34)nc3ccccc3c2=O)cc1	·	·	·	·	·	1%
CC(C)OC(=O)CC(=O)CSc1nc2c(cc1C#N)CCC2	24	2%	14	2%	-1%	-3%
Cc1nn(-c2ccccc2)c(N)c1N=O	17	0%	1	-2%	1%	-2%
O=C1NC(=O)/C(=C/c2ccco2)N1	·	·	·	-23%	·	-4%
Cc1ccc(OCC(=O)N2CCc3ccccc3C2)c(Br)c1	60*	-1%	42*	-5%	3%	0%
COc1ccccc1CNC(=O)C(NS(=O)(=O)c1cccs1)C(C)C (configuration not stated)	·	·	·	·	·	-1%
CC1(c2ccc(F)cc2)OC(=O)c2c1ccc1ccccc21 (configuration not stated)	·	·	·	·	·	-15%
O=C(N/N=C/c1cn(-c2ccccc2)nc1-c1cccnc1)c1cccnc1	2	·	5	3%	-1%	1%
Cc1ccc(S(=O)(=O)N/N=C/c2ccc(O)cc2O)cc1[N+](=O)[O-]	58*	9%	18*	1%	9%	-6%
O=[N+]([O-])c1cccc(-c2nc(-c3ccncc3)no2)c1	12	-9%	6	-5%	-10%	-5%
